Compound activity as filed in PubChem BioAssay.
This excerpt belongs to a sample that is enriched for hits.
HT1080 IDH1KD tx: kills HT-1080 cells with IDH1 knockdown; Potency, µM (doses to about 46.1 µM), without a hit: at the highest dose activity, negative = toxicity, most hits filed as cytotoxic; HT-1080 IDH1 knockdown viability, ATP luminescence, 48 h; 360,000 compounds, 2% hits;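 also: potency is read from the fitted curve at half-maximal effect; 0% = DMSO wells and -100% = cell-free medium wells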
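HT-1080-IDH1KD cells (IDH1 knocked down), 750/well in RPMI with 5% FBS, treated with compound 48 h at 37 degrees C. Viability by CellTiter-Glo luminescence, normalised to DMSO and no-cell wells; concentration-response curves classed.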
DT40 TDP1 CPT: DT40-hTDP1 cell growth loss with CPT. chicken DT40 Tdp1-/-;hTDP1 cells + 20 nM CPT, ATP luminescence, 48 h. Potency, µM (series often up to 46.2 µM), without a hit: at the highest dose activity change, negative = growth inhibition, hits mostly inhibitors. 420,000 compounds, 12% hits; also: potency is read from the fitted curve at half-maximal effect; nearly all actives have a fitted effect of over 55% in size
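Chicken DT40 Tdp1-/- cells complemented with human TDP1, 400 cells/well, exposed to compounds plus 20 nM camptothecin for at least 48 h at 37 C; viability read as ATP content by CellTiter-Glo luminescence.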
HT1080-NT tox: kills 2HG-producing HT-1080-NT fibrosarcoma cells; HT-1080-NT fibrosarcoma viability, CellTiter-Glo ATP luminescence, 48 h; Potency, µM (top dose mostly 46.1 µM), for inactives: at the top dose activity, negative = less viability, most hits filed as cytotoxic; 360,000 compounds, 1.6% hits;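 also: NT is the 2HG producing partner of a matched IDH1 knockdown line; potency is read from the fitted curve at half-maximal effect; 0% = DMSO-treated cells and -100% = media-only wells without cells; nearly all actives have a fitted effect of over 55% in size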
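Read-out is CellTiter-Glo luminescence after 10 minutes at room temperature, following 48 hours' compound treatment of HT-1080-NT cells (750 cells/well, RPMI, 5% FBS, 37 degrees C).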
12-LOX inh: inhibitors of human 12S-lipoxygenase ALOX12 | P18054 | purified 12hLO, xylenol orange hydroperoxide absorbance | Potency, µM (doses to about 108 µM), for inactives: top-dose activity change, negative = inhibition, actives largely listed as inhibitors | 580,000 compounds, 1.1% hits; also: potency is read from the fitted curve at half-maximal effect
Target sequence (P18054 whole entry, looked up): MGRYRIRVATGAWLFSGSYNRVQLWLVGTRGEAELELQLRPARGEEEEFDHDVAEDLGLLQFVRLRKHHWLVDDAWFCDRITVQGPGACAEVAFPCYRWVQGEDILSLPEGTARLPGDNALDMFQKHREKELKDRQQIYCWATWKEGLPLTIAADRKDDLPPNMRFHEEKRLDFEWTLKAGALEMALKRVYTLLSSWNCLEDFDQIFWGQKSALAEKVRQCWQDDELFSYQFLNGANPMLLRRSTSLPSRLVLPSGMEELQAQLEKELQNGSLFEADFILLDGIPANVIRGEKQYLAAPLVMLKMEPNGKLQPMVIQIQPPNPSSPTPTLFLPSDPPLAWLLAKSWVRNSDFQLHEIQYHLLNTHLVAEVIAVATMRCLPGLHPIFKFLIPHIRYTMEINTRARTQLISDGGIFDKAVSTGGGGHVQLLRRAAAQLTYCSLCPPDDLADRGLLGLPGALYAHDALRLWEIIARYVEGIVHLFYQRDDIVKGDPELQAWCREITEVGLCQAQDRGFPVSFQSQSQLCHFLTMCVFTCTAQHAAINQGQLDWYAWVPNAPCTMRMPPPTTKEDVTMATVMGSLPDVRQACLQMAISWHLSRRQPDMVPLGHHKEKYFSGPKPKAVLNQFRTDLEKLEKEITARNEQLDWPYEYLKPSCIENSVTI
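Hydroperoxide product was detected by ferrous iron/xylenol orange as the 573 to 405 nm absorbance ratio. Arachidonic acid at 40 uM (final) was turned over for 30 min at room temperature by 150 nM human 12hLO, pH 7.0 Hepes buffer, after 15 min compound preincubation.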
TDP1 cell noCPT: qHTS for Inhibitors of human tyrosyl-DNA phosphodiesterase 1 (TDP1): qHTS in cells in absence of CPT; AID 686978, 2013; Potency, µM (series often up to 46.2 µM), inactives show top-dose activity change, negative = growth inhibition, hits mostly inhibitors; DT40 Tdp1-/- hTDP1 cells, no CPT, ATP luminescence, 48 h; 420,000 compounds, 15% hits; also: potency is read from the fitted curve at half-maximal effect; nearly all actives have a fitted effect of over 55% in size
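Cells were dispensed at 400 per well, compounds added by pin tool, plates incubated ≥48 hr at 37 °C, then CellTiter-Glo added for 30 min at room temperature before luminescence reading. Line: DT40 Tdp1-/- complemented with hTDP1; camptothecin omitted.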
IL1B secr inh: inflammasome signaling inhibition, IL-1 beta readout; THP-1 LPS/ATP IL-1B secretion, AlphaLISA, 16 h; hits give low values; activity change, % at 57.5 µM; 360,000 compounds, 4.7% hits; in the data active = activity change below about -50%; inconclusive = mostly about -30% to -49%
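Secreted IL-1B measured by AlphaLISA bead assay after 16 h compound exposure of THP-1 cells; compounds (final up to 57.5 uM) added 1 h before LPS (250 ng/mL) and ATP (1.25 mM) stimulation; lower signal means less secretion.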
Starred values were filed as active, the others as inactive; ? = inconclusive; / = no result shown; ! = not active in a repeat; [ ] = dose if it differs, or a comment. Unless noted, calls follow the shape of the dose curve; as a rule, active = well fitted curve in the direction sought with a large enough effect; inconclusive = small, poorly fitted or top-dose-only effect, or another doubt; inactive = no such curve, though single readings can be large; an effect the other way counts as inactive or inconclusive. Unless noted, % is scaled to controls: 0 for no effect and ±100 for the full control effect.

SMILES	HT1080 IDH1KD tx	DT40 TDP1 CPT	HT1080-NT tox	12-LOX inh	TDP1 cell noCPT	IL1B secr inh
O=C1CCN(C(=O)CCCn2c(=O)oc3ccccc32)CC1	6%	20%	3%	11%	-5%	17
O=C1NC(=O)C(=Cc2ccsc2)C(=O)N1	4%	5%	4%	?	2%	-4
CC(C)CN1Cc2cc(-c3ccccc3)ccc2-n2nncc2C1	-6%	?	-2%	-42%	?	?
O=S(=O)(c1ccc(O)cc1)c1ccc(O)cc1	/	7%	/	-11%	0%	4
COCCNC(=O)[C@H]1CN2CC[C@H]1C[C@@H]2Cn1cc(-c2ccccc2)nn1	/	/	/	11%[176 µM]	/	/
O=C(Cc1ccccc1)N1CCN(Cc2cccc(Cl)c2)CC1	?	-3%	9%	?	-16%	-6
COc1ccc(-c2cc([C@H]3CN4CC[C@H]3C[C@@H]4CNC(=O)C3CCC3)nc(C)n2)cc1OC	/	/	/	70%	/	/
O=c1[nH]c2ccccc2n1C1CCN(Cc2ccc(-c3[nH]c4cc5ncnc5cc4nc3-c3ccccc3)cc2)CC1	?	2.3µM*	?	-23%[57.4 µM]	2.9µM*	0
CCOP(=O)(OCC)/C(C#N)=C/c1ccc(-c2ccc(F)cc2F)o1	-12%	15µM*	-19%	?	?	?
Cc1cccc(C(=O)N2[C@H]3CC[C@@H]2c2cnc(C)nc2C3)c1	/	/	/	25%	/	/
C#CCCN1CCN(C(=O)Cc2nn(C)c(=O)c3ccccc23)CC1	/	/	/	-12%	/	/
Clc1ccc(CCC(Cn2ccnc2)Sc2c(Cl)cccc2Cl)cc1 (configuration not stated)	?	?	?	?	26µM*	0
CC(=O)Nc1cccc(-c2ccnc3c2CC(C(=O)NCc2ccco2)O3)c1 (configuration not stated)	2.3µM*	1.8µM*	?	-3%	1.6µM*	23
CN(C)[C@@H]1C(=O)C(C(N)=O)=C(O)[C@@]2(O)C(=O)C3=C(O)c4c(O)cccc4[C@@](C)(O)C3[C@H](O)C12 (some centres not stated)	0%	?	-17%	?	18µM*	18
O=C1c2ccccc2S(=O)(=O)c2cc(C(=O)N3CCN(c4c(Cl)cncc4Cl)CC3)ccc21	-10%	?	2%	-8%	15µM*	0
O=C(Nc1ccccc1)[C@H]1CN2CC[C@H]1C[C@@H]2Cn1cc(CC2CCCCC2)nn1	/	/	/	28%[176 µM]	/	/
O=C1NCCOC(=O)[C@@H](Cc2ccc(F)cc2)CC/C=C/C[C@@H]1CC(=O)N(CCO)Cc1ccccc1	12%	21µM*	0%	-1%	23µM*	2
Cc1ncc2c(n1)C[C@@H]1CC[C@H]2N1C(=O)c1nn(C)c2ccccc12	/	/	/	40%	/	/
O=C(c1ccc(Cl)cc1)C1CCCN(Cc2cccc3cnccc23)C1 (configuration not stated)	-7%	21µM*	-3%	9%	6.5µM*	-7
COC(=O)C[C@](O)(CCCC(C)(C)O)C(=O)O[C@@H]1C(OC)=CC23CCCN2CCc2cc4c(cc2[C@H]13)OCO4 (some centres not stated)	/	0.013µM*	/	/	0.0094µM*	/
COc1ccc(-c2cc([C@H]3CN4CC[C@H]3C[C@@H]4CNC(=O)C3CC3)nc(C)n2)cc1OC	/	/	/	35%	/	/
CCCCOC(=O)c1ccc(NC(=O)c2c(O)[nH]c(=O)[nH]c2=O)cc1	-3%	21%	0%	-2%	-2%	15
COc1ccc2cc1Oc1ccc(cc1)C[C@H]1c3cc(c(OC)cc3CCN1C)Oc1c(OC)c(OC)cc3c1[C@H](C2)N(C)CC3	15µM*	5µM*!	5.8µM*	?	11µM*!	-96*
COc1ccc(-n2nnnc2C(c2cccs2)N2CCC(n3c(=O)[nH]c4ccccc43)CC2)cc1 (configuration not stated)	?	12µM*	?	-34%	13µM*	-25
O=c1[nH]c2ccccc2n1C1CCN(C(c2cc3ccccc3o2)c2nnnn2Cc2ccccc2)CC1 (configuration not stated)	8.2µM*	10µM*	10µM*	?	9.2µM*	?
SMILES	HT1080 IDH1KD tx	DT40 TDP1 CPT	HT1080-NT tox	12-LOX inh	TDP1 cell noCPT	IL1B secr inh
CCCNC(=O)c1cc2c(c(-c3cccc(-c4cc5ccccc5o4)c3)n1)[C@H](CCO)N(C(=O)NC(C)C)C2	?	8.2µM*	?	2%	12µM*	-72*
COc1cc2c(cc1Oc1ccccc1)NC(=O)C21CCN(CC2CC2)CC1	/	/	/	71%[176 µM]	/	/
Clc1ccc(CCNCc2ccncc2)c(Cl)c1	1%	?	-5%	?	-27%	?
CC(=O)O[C@@]12CO[C@@H]1C[C@H](OC1OCC(O)C(O)C1O)[C@@]1(C)C(=O)[C@H](O)C3=C(C)[C@@H](OC(=O)[C@H](O)[C@@H](NC(=O)c4ccccc4)c4ccccc4)C[C@@](O)([C@@H](OC(=O)c4ccccc4)C12)C3(C)C (some centres not stated)	5.8µM*	1.2µM*	3.3µM*	16%	1µM*	11
O=C1C=C2C(=CCOC2O)O1 (configuration not stated)	/	0.1µM*	/	/	0.15µM*	/
Cc1nn(Cc2ccccc2Cl)c(C)c1C(=O)Nc1nnc(C2CC2)s1	2.5µM*	-55%	?	6%	?	0
CN1CCc2nc3sc(C#N)c(N)c3c(-c3cccs3)c2C1	-6%	?	-1%	?	21µM*	-8
O=C1c2ccccc2-c2c1nc1c([n+]2[O-])CCCC1	16%	12µM*	9%	310%	?	8
O=C(O)COCC(=O)N1C[C@@H]2C[C@H](C1)c1ccc(-c3cccc(C(F)(F)F)c3)c(=O)n1C2	/	/	/	48%	/	/
C=C[C@H]1CN2CC[C@H]1C[C@@H]2CNCc1ccc(SC)cc1	/	/	/	-8%[176 µM]	/	/
O=C(O)c1ccccc1-c1ccc(C=C2C(=O)N(c3ccccc3)C(=S)N(c3ccccc3)C2=O)o1	4%	?	1%	32µM*	2%	-12
Nc1nc(CN2CCN(C(=O)COc3ccc(F)cc3)CC2)nc2ccccc12	/	/	/	20%	/	/
Cc1[nH]n(-c2ccccc2)c(=O)c1C(c1ccc([N+](=O)[O-])cc1)c1c(C)[nH]n(-c2ccccc2)c1=O	5%	16µM*	0%	/	?	-13
C[C@H]1CC[C@]2(NC1)O[C@H]1C[C@H]3[C@@H]4CC[C@H]5C[C@@H](O[C@@H]6O[C@H](CO)[C@H](O[C@@H]7O[C@H](CO)[C@@H](O)[C@H](O[C@@H]8OC[C@@H](O)[C@H](O)[C@H]8O)[C@H]7O[C@@H]7O[C@H](CO)[C@@H](O)[C@H](O)[C@H]7O)[C@H](O)[C@H]6O)CC[C@]5(C)[C@H]4CC[C@]3(C)[C@H]1[C@@H]2C	/	1.9µM*	/	/	1.7µM*	/
CC(CCN1CC1)=NNC(=O)Nc1cccc2ccccc12	3%	7.3µM*	5%	13%	8.2µM*	0
CCCCc1cn(C[C@H]2C[C@@H]3CCN2C[C@@H]3C(=O)Nc2ccccc2)nn1	/	/	/	71%[176 µM]	/	/
COc1cc2c3cc1Oc1cc(ccc1O)C[C@@H]1c4c(cc(OC)c(O)c4Oc4ccc(cc4)C[C@H]3N(C)CC2)CCN1C	8%	4.1µM*	11%	?	4.6µM*	18
O=c1[nH]c2ccc(Cl)cc2c(N[C@@H]2CN3CCC2CC3)c1-c1nc2ccccc2[nH]1	/	/	/	-12%[57.4 µM]	/	/
O=P(Oc1ccccc1)(Oc1ccccc1)C(Nc1ccccc1)c1ccccc1 (configuration not stated)	-10%	?	-27%	9%	16µM*	0
N#Cc1cc2c(nc1SCC(=O)Nc1ccc(OC(F)(F)F)cc1)C1CCN2CC1	/	?	/	?	18µM*	/
CCOC(=O)[C@]12Cc3cc(OC)ccc3[C@H]1N(C)C(=O)c1ccccc12	14%	-27%	9%	-29%	?	?
O=C1NC2C(=CC(O)C(O)C2O)c2cc3c(c(O)c21)OCO3 (configuration not stated)	0.15µM*	0.058µM*	0.73µM*	5%	0.092µM*	-117*
